Assay results reported in PubChem BioAssay AID493168 (National Center for Advancing Translational Sciences (NCATS), 2011).
Inconclusive results are not listed. Calls of active or inactive are those of the source. Calls follow the shape of the dose curve; as a rule, active = well fitted inhibition curve with a large enough effect; inconclusive = small, poorly fitted or top-dose-only effect, or effect the other way; inactive = flat fitted curve, though single readings scatter.
Also: nearly all actives have a fitted effect of over 55% in size.
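For activity change, negative = inhibition in this document: plate controls were DMSO wells for no effect and full inhibition by NEM control for full effect.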
Potency is read from the fitted curve at half-maximal effect.

These compounds were tested against Ubiquitin carboxyl-terminal hydrolase 2 (Homo sapiens) (UniProt O75604) (assay: Confirmation Assay for Inhibitors of Ubiquitin-specific Protease USP2a Using CHOP2 as the Reporter). Details: USP2 core, Ub-CHOP2 coupled reporter fluorescence; series mostly up to 38.3 µM; activity change, negative = inhibition: at the top concentration.
Ubiquitin carboxyl-terminal hydrolase 2 (Homo sapiens), sequence (O75604 whole entry, looked up): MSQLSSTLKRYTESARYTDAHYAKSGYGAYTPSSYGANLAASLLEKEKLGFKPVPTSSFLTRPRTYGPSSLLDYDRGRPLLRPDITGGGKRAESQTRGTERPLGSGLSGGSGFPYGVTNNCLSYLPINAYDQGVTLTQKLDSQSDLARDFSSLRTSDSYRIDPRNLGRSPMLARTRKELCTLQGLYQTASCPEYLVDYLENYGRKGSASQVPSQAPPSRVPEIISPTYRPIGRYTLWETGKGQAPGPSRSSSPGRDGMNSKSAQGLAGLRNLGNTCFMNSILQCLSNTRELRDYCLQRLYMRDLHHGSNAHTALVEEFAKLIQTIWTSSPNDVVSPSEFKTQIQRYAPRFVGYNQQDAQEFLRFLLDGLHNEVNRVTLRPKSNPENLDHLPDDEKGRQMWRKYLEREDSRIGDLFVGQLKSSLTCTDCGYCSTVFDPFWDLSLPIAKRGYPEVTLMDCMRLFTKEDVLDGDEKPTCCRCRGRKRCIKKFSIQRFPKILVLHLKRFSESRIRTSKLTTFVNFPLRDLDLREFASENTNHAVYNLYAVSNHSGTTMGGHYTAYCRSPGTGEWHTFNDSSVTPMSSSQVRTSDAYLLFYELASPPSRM
Description: NIH Molecular Libraries Probe Centers Network [MLPCN] NIH Chemical Genomics Center [NCGC] MLSCN Grant: XO1-MH079852-01 PI Name: Nicholson, Ben. Progenra Inc, Malvern, PA NCGC Assay Overview: Homeostasis of cellular proteins is maintained through a combination of synthesis and degradation. The pathway that accounts for the majority of protein degradation is the ubiquitin-proteasomal pathway. Ubiquitin (Ub) is highly conserved in all cells and the generation of a multi-Ub chain typically targets proteins for degradation by the proteasome. However, ubiquitination is highly reversible and dynamic. Deubiquitination, the reverse process, is catalyzed through the action of enzymes referred to as isopeptidases or deubiquitinating enzymes (DUBs). This group of enzymes is collectively responsible for maintaining adequate pools of free ubiquitin and regulating the ubiquitination status of cellular proteins. The class of DUBs referred to as the ubiquitin-specific proteases (USP) family functions endoproteolytically to cleave Ub chains from a wide range of protein substrates. USP2a deubiquitinates fatty acid synthase (FASN) which has recently been identified as an emerging oncology target. To identify inhibitors of USP2a a cell-free assay was employed. […] The reporter enzyme chosen is an […] called CHOP2, which is activated when the Ub is cleaved by USP2. The free and now activated reporter can subsequently act on its reporter substrate. Thus, this coupled assay gives a fluorescent read-out at excitation/emission wavelengths of 485/531. The assay was developed by Progenra, Inc. and has been licensed for sale by LifeSensors, Inc. as Ub-CHOP2-Reporter-Kit (#PR1101).
NCGC Assay Protocol Summary: The assay buffer, prepared fresh at the day of the assay, contains 20mM Tris-HCl pH 8.0, 2mM CaCl2, 2mM beta-Mercaptoethanol, 0.05% CHAPS. 3ul of 20nM (10nM final) USP2 core, which is stored on ice, is dispensed into a medium-binding black solid Kalypsys 1,536 well plate using the Kalypsys dispenser. The assay plate is then pinned with 23nL compound with the Kalypsys pintool in columns 5-48. The controls are pinned as follows: column 1 two-fold dilutions of 2M NEM in duplicate; column 2 2M NEM (final concentration 38.2mM); column 3&4 DMSO. The assay plate is incubated at RT for 30min. Subsequently, 1.5uL of 100nM (25nM final) Ub-CHOP2 and 1.5uL of 100nM (25nM final) Reporter Substrate (both stored on ice and protected from light) were dispensed into the plate using the Kalypsys dispenser. Plates were read after 60min RT incubation on a ViewLux (Perkin Elmer) plate reader using the following wavelengths Ex 485nm /Em 531nm. Data were normalized to the to AC100 inhibition (NEM). Concentration-response curves were fitted to the normalized data and the concentration-response curves were then classified based on curve quality (r2), response magnitude and degree of measured activity. The time zero reading was used to flag fluorescence artifacts. Keywords: ubiquitination, deubiquitination, proteases, profluorescent, MLSMR, MLPCN, NIH Roadmap, qHTS, NCGC
For `O=C1NC(=O)N(Cc2ccco2)C(=O)/C1=C/c1cccn1CCOc1ccccc1Cl`, the “activity change, negative = inhibition” value was -3.58% (inactive).
In the case of `Nc1ccc(S(=O)(=O)N2CCCCC2c2cccnc2)cc1` (stereo not drawn), the “activity change, negative = inhibition” value is reported as 5.3% (inactive).
`O=c1[nH]c(=O)n(Cc2ccc(F)cc2)c(O)c1C=NCCCn1ccnc1` was tested, and the “activity change, negative = inhibition” value was -3.8% (inactive).
In the case of `CC1Oc2cc3c(-c4c(O)cc(O)c5c(O)c6c(cc45)OC(C)C(C)C6=O)c(O)cc(O)c3c(O)c2C(=O)C1C` (stereo not drawn), the Potency is reported as 13.1 µM (active).
In the case of `Cc1nn(Cc2ccc(Cl)cc2Cl)c(Cl)c1C(=O)Nc1ccc(OC(F)F)cc1`, the “activity change, negative = inhibition” value is reported as 1.17% (inactive).
For `NC(N)=N/N=C/c1ccc(N(c2ccccc2)c2ccccc2)cc1`, the Potency was 16.5 µM (active).
For `COc1ccc(S(=O)(=O)Cc2ccc(C(=O)N3CCC4(CC3)OCCO4)o2)cc1`, the “activity change, negative = inhibition” value was -0.023% (inactive).
In the case of `OC(c1ccncc1)(c1ccc(F)cc1)c1ccc(F)cc1`, the “activity change, negative = inhibition” value is reported as -3.95% (inactive).
For `CCCC1=C(C(=O)OCC)C2(C(=O)Nc3ccc(C)cc32)C(C#N)=C(N)O1` (stereo not drawn), the “activity change, negative = inhibition” value was 3.9% (inactive).
In the case of `O=C(O)c1cccc2c1NC(C(=O)O)C1CC(Sc3ccccc3[N+](=O)[O-])C(Cl)C21` (stereo not drawn), the Potency is reported as 7.36 µM (active).
For `O=C1NC(=S)N(c2ccccc2)C(=O)/C1=C/c1ccco1`, the Potency was 14.7 µM (active).
`COc1ccc(NC(=O)c2c(C)nn(Cc3ccccc3Cl)c2Cl)cc1Cl` was tested, and the “activity change, negative = inhibition” value was 1.39% (inactive).
With `O=C(COc1ccc(S(=O)(=O)N2CCOCC2)cc1)N1CCN(Cc2ccc3c(c2)OCO3)CC1` the “activity change, negative = inhibition” value was 0.801% (inactive).
`CC(=Nc1ccc2c(c1)CCC2)c1c(O)n(C)c(=O)n(C)c1=O` was tested, and the “activity change, negative = inhibition” value was 0.651% (inactive).
For `O=c1[nH]c(=S)n(Cc2ccco2)c(O)c1C=NCc1cccs1`, the “activity change, negative = inhibition” value was -18.4% (inactive).
In the case of `FC(F)(F)c1ccc2c(c1)N(CCCN1CCN(CCCl)CC1)c1ccccc1S2`, the “activity change, negative = inhibition” value is reported as 0.492% (inactive).
With `O=C1NC(=O)N(Cc2ccco2)C(=O)/C1=C/C=C/c1ccco1` the Potency was 13.1 µM (active).
In the case of `O=C1CC(=O)N(Cc2ccccc2)C(=O)N1CCCCCCN1C(=O)CC(=O)N(Cc2ccccc2)C1=O`, the “activity change, negative = inhibition” value is reported as -1.12% (inactive).
